The full data set covers some 8,800 targets. This sample favours those with a hit. About 0.5% of all pairs of compound and target were hits.
Columns and labels:
Assay in all cases: log2 fold change, soluble protein after heating vs DMSO (PISA); higher = thermal stabilisation; K562 lysate, 10 uM; active = over 0.2 and 3.5 SD of the protein, either way, in both replicates (recomputed)
ibrutinib = compound: C=CC(=O)N1CCC[C@@H](n2nc(-c3ccc(Oc4ccccc4)cc3)c3c(N)ncnc32)C1 [ibrutinib]
Procedure, shortened: (§1)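 K562 pellets were dounce-homogenised in PBS pH 7.4 containing 1 mM MgCl2, and the crude extract, at 1 mg/mL protein, was exposed to 10 μM compound for 30 min. Aliquots were heated for 3 min across 48°C-58°C, pooled, brought to 0.5% NP-40 at 4°C and spun at 21,000xg for 90 min, with the supernatant taken as soluble protein. TMTpro 16plex LC-MS/MS with equalised channel sums quantified that protein. Values are log-two fold changes in thermal stability relative to solvent controls, taken from duplicates.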

[1] = compound: CC(=O)c1cnc2ccc(-c3cc(Cl)c(O)c(Cl)c3)nc2c1N[C@H]1CC[C@H](CN(C)C)CC1
Procedure, shortened: as §1

ralimetinib = compound: CC(C)(C)Cn1c(N)nc2ccc(-c3[nH]c(C(C)(C)C)nc3-c3ccc(F)cc3)nc21 [ralimetinib]
Procedure, shortened: as §1

[2] = compound: CC(C)(O)CC(=O)NCCn1ccc2ncnc(Nc3ccc(Oc4cccc(C(F)(F)F)c4)c(Cl)c3)c21
Procedure, shortened: as §1

[3] = compound: CC(C)C1=C2N=C(C=C(N2N=C1)NCC3=CC=CC=C3)NCCCCCCN
Procedure, shortened: as §1

[4] = compound: CC1=C(C(CC(=O)N1)C2=CC=C(C=C2)C(F)(F)F)C(=O)NC3=C(C=C4C(=C3)C=NN4)F
Procedure, shortened: as §1

[5] = compound: CC1=C(C2=C(C=C1)C(=O)C3=CC=CC=C3N2CCCN)C
Procedure, shortened: as §1

[6] = compound: CC1=C(C=C(C=C1)NC(=O)C2=CC(=CC=C2)C(C)(C)C#N)NC3=CC4=C(C=C3)N=CN(C4=O)C
Procedure, shortened: as §1

[7] = compound: CC1=C(C=C(C=C1)NC(=O)C2=CC(=CC=C2)N(C)C)NC(=O)C3=CC=C(C=C3)O
Procedure, shortened: as §1

[8] = compound: CC1=CC=C(C=C1)SC2=C3C=C(SC3=CN=C2)C(=O)N
Procedure, shortened: as §1

vemurafenib = compound: CCCS(=O)(=O)Nc1ccc(F)c(C(=O)c2c[nH]c3ncc(-c4ccc(Cl)cc4)cc23)c1F [vemurafenib]
Procedure, shortened: as §1

[9] = compound: CCCS(=O)(=O)Nc1ccc(F)c(C(=O)c2c[nH]c3ncc(Cl)cc23)c1F
Procedure, shortened: as §1

barasertib = compound: CCN(CCCOc1ccc2c(Nc3cc(CC(=O)Nc4cccc(F)c4)[nH]n3)ncnc2c1)CCOP(=O)(O)O [barasertib]
Procedure, shortened: as §1

[10] = compound: CC[C@@H]1C(=O)N(C)c2cnc(Nc3ccc(C(=O)NC4CCN(C)CC4)cc3OC)nc2N1C1CCCC1
Procedure, shortened: as §1

volasertib = compound: CC[C@@H]1C(=O)N(C)c2cnc(Nc3ccc(C(=O)N[C@H]4CC[C@H](N5CCN(CC6CC6)CC5)CC4)cc3OC)nc2N1C(C)C [volasertib]
Procedure, shortened: as §1

[11] = compound: CCn1c(C(=O)N(C2CC2)C2CC2)cc2c3c(ncn3C)c(Nc3cc(C)n(C)n3)nc21
Procedure, shortened: as §1

[12] = compound: CCn1cc(-c2ccnc3[nH]c(-c4cccc(CN(C)C)c4)cc23)c(-c2ccc(NC(=O)N(C)C)cc2)n1
Procedure, shortened: as §1

[13] = compound: CN1CCC(CNc2ccc3ncc(-c4cccc(OC(F)(F)F)c4)n3n2)CC1
Procedure, shortened: as §1

saracatinib = compound: CN1CCN(CCOc2cc(OC3CCOCC3)c3c(Nc4c(Cl)ccc5c4OCO5)ncnc3c2)CC1 [saracatinib]
Procedure, shortened: as §1

sotrastaurin = compound: CN1CCN(c2nc(C3=C(c4c[nH]c5ccccc45)C(=O)NC3=O)c3ccccc3n2)CC1 [sotrastaurin]
Procedure, shortened: as §1

Measured: log2 fold change

KBTBD2 (UniProt Q8IY47)
UniProt Q8IY47, sequence (Q8IY47 whole entry, looked up): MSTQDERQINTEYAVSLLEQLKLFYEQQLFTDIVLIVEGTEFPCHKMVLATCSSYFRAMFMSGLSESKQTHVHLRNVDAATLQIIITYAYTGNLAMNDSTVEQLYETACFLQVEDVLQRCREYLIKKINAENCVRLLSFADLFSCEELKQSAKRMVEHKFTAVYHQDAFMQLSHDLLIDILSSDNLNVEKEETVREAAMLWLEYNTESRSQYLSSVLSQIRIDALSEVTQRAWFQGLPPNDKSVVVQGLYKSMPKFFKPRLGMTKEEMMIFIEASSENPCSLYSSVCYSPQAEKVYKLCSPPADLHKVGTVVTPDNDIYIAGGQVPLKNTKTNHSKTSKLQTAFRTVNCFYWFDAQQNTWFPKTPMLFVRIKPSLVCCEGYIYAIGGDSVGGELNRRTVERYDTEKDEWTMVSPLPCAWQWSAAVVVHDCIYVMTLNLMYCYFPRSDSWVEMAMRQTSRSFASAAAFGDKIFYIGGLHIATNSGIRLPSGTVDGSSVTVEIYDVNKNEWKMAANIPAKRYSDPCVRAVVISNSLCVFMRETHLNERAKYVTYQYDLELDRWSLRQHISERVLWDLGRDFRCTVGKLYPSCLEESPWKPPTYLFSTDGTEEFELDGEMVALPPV
inactive: ibrutinib -0.005 | [1] -0.039 | ralimetinib -0.113 | [2] -0.227 | [3] 0 | [4] 0.001 | [5] -0.036 | [6] 0.116 | [7] 0 | [8] -0.041 | vemurafenib -0.035 | [9] 0.006 | barasertib 0.022 | [10] -0.018 | volasertib 0.013 | [11] -0.181 | [12] -0.166 | [13] 0.06 | saracatinib 0.031 | sotrastaurin -0.03

HDAC2 (UniProt Q92769)
UniProt Q92769, sequence (Q92769 whole entry, looked up): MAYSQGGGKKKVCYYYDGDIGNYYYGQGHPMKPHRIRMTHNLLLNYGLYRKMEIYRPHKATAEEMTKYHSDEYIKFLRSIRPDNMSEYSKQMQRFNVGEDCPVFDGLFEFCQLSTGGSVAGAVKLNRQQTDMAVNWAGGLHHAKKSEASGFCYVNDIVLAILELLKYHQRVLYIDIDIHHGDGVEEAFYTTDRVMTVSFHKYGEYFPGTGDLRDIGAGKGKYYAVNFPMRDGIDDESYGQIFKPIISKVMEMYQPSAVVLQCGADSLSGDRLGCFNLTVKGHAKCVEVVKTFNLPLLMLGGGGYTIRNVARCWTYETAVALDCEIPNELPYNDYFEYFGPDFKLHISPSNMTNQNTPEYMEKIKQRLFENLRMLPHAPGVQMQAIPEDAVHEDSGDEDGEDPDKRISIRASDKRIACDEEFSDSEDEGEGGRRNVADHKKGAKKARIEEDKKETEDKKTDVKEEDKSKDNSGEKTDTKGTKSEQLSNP
inactive: ibrutinib 0 | [1] -0.008 | ralimetinib -0.005 | [2] -0.029 | [3] -0.001 | [4] -0.013 | [5] -0.01 | [6] -0.025 | [7] -0.016 | [8] -0.013 | vemurafenib -0.025 | [9] 0.035 | barasertib 0.009 | [10] -0.012 | volasertib -0.009 | [11] 0.002 | [12] -0.052 | [13] 0.055 | saracatinib 0.02 | sotrastaurin -0.024

HMGCS1 (UniProt Q01581)
UniProt Q01581, sequence (Q01581 whole entry, looked up): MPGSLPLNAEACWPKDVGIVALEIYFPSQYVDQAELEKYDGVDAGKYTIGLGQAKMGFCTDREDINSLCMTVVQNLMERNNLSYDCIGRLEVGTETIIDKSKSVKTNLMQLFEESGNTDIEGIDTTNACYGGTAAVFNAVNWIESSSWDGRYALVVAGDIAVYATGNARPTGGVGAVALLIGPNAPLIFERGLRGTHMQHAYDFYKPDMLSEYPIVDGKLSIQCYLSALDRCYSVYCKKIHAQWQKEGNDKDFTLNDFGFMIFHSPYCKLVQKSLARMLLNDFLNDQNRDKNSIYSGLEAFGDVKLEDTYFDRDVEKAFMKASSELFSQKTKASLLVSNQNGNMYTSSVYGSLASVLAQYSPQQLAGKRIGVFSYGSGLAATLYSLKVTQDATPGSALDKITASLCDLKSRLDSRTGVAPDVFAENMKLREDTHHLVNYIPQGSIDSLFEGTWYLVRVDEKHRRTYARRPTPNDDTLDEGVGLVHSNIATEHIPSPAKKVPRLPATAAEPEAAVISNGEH
inactive: ibrutinib -0.012 | [1] -0.006 | ralimetinib 0.012 | [2] -0.01 | [3] -0.001 | [4] -0.011 | [5] 0.013 | [6] -0.001 | [7] 0.006 | [8] 0.015 | vemurafenib 0.008 | [9] -0.009 | barasertib -0.038 | [10] -0.003 | volasertib -0.017 | [11] 0.014 | [12] -0.005 | [13] 0.009 | saracatinib 0.004 | sotrastaurin -0.014

HSPA8 (UniProt E9PN89)
inactive: ibrutinib 0.081 | [1] -0.051 | ralimetinib 0.034 | [2] -0.215 | [3] 0.007 | [4] -0.036 | [5] 0.017 | [6] 0.093 | [7] 0.231 | [8] -0.083 | [9] -0.06 | barasertib -0.041 | [10] 0.057 | volasertib -0.005 | [11] -0.114 | [12] -0.366 | [13] 0.32 | saracatinib -0.01 | sotrastaurin 0.308

INF2 (UniProt Q27J81)
inactive: ibrutinib 0.036 | [1] -0.007 | ralimetinib 0.018 | [2] 0.049 | [3] -0.012 | [4] 0.004 | [5] 0.07 | [6] -0.004 | [7] -0.027 | [8] -0.015 | vemurafenib 0 | [9] -0.059 | barasertib 0.104 | [10] -0.07 | volasertib -0.052 | [11] -0.01 | [12] -0.064 | [13] -0.045 | saracatinib 0.036 | sotrastaurin 0.019

HSPBAP1 (UniProt Q96EW2)
UniProt Q96EW2, sequence (Q96EW2 whole entry, looked up): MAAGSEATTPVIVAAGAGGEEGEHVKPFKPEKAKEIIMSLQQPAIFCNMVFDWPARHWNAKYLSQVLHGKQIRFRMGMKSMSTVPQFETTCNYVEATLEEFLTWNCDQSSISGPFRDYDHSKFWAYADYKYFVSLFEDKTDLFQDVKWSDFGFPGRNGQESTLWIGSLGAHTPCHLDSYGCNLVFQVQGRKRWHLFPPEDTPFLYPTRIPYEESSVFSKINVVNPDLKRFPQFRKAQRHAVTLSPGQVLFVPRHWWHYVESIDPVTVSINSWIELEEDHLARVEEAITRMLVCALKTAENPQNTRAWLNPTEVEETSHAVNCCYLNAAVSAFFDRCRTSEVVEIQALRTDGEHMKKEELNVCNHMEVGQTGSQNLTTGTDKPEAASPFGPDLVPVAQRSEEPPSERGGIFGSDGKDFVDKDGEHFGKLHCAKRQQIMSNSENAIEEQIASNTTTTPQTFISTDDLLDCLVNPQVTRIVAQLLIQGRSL
inactive: ibrutinib -0.008 | [1] 0.039 | ralimetinib -0.056 | [2] -0.095 | [3] 0.038 | [4] -0.214 | [5] -0.324 | [6] 0.002 | [7] 0.084 | [8] 0.084 | [9] 0.04 | barasertib 0.012 | [10] 0.155 | volasertib 0.044 | [11] -0.058 | [12] -0.293 | [13] -0.038 | saracatinib -0.054 | sotrastaurin 0.027

INTS3 (UniProt Q68E01)
UniProt Q68E01, sequence (Q68E01 whole entry, looked up): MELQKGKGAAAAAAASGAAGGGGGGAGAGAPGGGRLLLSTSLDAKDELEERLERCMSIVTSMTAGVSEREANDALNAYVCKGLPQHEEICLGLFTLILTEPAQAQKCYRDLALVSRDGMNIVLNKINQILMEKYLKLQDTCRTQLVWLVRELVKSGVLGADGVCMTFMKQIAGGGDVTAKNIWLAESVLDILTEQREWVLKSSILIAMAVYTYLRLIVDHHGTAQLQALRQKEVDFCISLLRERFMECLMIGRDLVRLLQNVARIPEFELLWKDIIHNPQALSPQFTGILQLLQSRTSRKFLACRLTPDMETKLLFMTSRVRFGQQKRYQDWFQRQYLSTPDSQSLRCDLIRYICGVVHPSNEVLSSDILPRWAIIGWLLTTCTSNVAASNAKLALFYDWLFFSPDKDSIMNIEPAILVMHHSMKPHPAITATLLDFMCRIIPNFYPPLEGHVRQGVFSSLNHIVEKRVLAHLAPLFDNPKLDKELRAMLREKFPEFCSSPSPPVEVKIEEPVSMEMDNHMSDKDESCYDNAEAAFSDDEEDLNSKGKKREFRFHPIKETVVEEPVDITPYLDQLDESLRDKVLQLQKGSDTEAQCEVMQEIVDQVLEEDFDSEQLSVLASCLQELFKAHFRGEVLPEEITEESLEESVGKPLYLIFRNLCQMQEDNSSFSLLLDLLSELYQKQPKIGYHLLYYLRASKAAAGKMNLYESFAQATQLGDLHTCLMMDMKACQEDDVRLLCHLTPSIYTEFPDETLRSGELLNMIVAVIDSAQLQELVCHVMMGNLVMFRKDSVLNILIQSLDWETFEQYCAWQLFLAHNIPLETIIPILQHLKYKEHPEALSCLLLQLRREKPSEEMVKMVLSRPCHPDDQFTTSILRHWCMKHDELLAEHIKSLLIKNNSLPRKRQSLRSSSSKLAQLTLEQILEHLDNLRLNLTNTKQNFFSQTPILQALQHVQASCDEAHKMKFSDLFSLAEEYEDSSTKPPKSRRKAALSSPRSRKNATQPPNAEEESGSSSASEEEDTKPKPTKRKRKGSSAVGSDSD
inactive: ibrutinib 0.044 | [1] 0.024 | ralimetinib 0.019 | [2] -0.032 | [3] 0.032 | [4] -0.035 | [5] 0.004 | [6] 0.009 | [7] 0.025 | [8] -0.032 | vemurafenib 0.038 | [9] 0.02 | barasertib 0.05 | [10] -0.029 | volasertib -0.017 | [11] -0.083 | [12] 0.072 | [13] -0.018 | saracatinib 0.049 | sotrastaurin 0.015

HELQ (UniProt Q8TDG4)
UniProt Q8TDG4, sequence (Q8TDG4 whole entry, looked up): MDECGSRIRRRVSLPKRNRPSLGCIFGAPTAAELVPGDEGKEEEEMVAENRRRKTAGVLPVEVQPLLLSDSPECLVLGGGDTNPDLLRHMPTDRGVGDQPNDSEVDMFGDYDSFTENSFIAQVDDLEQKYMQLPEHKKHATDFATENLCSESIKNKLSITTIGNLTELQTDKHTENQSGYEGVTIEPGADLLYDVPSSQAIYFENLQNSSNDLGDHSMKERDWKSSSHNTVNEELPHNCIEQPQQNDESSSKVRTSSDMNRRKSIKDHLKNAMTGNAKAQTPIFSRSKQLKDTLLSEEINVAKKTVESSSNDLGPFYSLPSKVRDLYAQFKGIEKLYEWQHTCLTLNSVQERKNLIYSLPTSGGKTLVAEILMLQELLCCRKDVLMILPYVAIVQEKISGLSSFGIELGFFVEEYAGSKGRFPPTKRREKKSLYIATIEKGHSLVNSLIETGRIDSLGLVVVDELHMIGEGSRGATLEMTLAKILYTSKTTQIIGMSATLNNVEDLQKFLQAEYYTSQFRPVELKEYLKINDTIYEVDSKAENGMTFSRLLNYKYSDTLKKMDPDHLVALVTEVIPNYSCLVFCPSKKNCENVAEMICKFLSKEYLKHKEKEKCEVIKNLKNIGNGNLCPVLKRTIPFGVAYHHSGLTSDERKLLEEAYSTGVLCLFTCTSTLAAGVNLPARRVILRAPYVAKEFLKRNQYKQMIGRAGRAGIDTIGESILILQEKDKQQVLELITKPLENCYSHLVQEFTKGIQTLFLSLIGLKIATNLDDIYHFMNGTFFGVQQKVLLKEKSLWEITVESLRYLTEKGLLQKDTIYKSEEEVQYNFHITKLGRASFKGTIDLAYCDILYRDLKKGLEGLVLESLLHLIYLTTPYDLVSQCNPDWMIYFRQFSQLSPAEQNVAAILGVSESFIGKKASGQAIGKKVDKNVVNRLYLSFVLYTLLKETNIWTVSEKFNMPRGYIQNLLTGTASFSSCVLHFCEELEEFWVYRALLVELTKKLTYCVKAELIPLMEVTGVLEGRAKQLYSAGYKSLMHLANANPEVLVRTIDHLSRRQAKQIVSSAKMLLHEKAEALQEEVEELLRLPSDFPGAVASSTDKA
inactive: ibrutinib 0.054 | [1] 0.072 | ralimetinib -0.007 | [2] -0.017 | [3] -0.012 | [4] 0.203 | [5] 0.003 | [6] -0.036 | [7] 0.046 | [8] -0.002 | vemurafenib 0.12 | [9] -0.064 | barasertib 0.036 | [10] 0.048 | volasertib 0.01 | [11] -0.044 | [12] 0.038 | [13] -0.104 | saracatinib -0.058 | sotrastaurin 0.057

INTS10 (UniProt Q9NVR2)
UniProt Q9NVR2, sequence (Q9NVR2 whole entry, looked up): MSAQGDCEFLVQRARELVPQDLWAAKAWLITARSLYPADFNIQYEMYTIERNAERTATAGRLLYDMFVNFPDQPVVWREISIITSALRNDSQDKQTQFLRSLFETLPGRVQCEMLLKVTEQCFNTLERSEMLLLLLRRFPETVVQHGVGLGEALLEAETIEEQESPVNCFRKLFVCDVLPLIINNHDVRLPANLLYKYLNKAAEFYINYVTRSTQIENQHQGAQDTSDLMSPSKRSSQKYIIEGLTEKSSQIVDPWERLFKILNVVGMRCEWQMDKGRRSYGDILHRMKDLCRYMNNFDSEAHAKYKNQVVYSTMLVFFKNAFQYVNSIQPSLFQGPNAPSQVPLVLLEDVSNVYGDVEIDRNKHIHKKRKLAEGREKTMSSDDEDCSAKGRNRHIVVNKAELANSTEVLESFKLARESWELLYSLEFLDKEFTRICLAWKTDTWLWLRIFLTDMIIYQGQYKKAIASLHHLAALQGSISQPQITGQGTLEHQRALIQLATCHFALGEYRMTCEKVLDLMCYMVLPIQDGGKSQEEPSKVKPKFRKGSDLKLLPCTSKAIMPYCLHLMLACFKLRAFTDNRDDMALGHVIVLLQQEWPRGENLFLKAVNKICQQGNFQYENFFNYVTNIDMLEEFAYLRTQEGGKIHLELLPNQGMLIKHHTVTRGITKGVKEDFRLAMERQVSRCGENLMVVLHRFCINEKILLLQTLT
inactive: ibrutinib 0.079 | [1] 0.021 | ralimetinib 0.01 | [2] -0.02 | [3] -0.023 | [4] 0.036 | [5] 0 | [6] 0.002 | [7] -0.014 | [8] 0.036 | vemurafenib -0.008 | [9] -0.183 | barasertib 0.061 | [10] -0.129 | volasertib -0.088 | [11] -0.021 | [12] 0.14 | [13] -0.054 | saracatinib 0.052 | sotrastaurin 0.023
